Assay results: paper PMC5540273 (PLoS ONE, 2017)
Values joined by “and” are separate entries in the source; they are usually repeats but may differ in a detail not shown here. Identical values can stand only once. Like-named read-outs stand apart in the source and are kept apart here.

Experiments:
Details in all cases: n = 1
KIT = test system: KIT
LATS1 = test system: LATS1
LATS2 = test system: LATS2
LCK = test system: LCK
LIMK1 = test system: LIMK1
LIMK2 = test system: LIMK2
LKB1 = test system: T1, LKB1
T1 construct: gene STK11

LOK = test system: T2, LOK
T2 construct: gene STK10

LRRK2 = test system: LRRK2
LTK = test system: LTK
[1] = concentration: 1 μM, replicates: in singlicate
[2] = concentration: 1 μM,replicates: in singlicate, 1 µM
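Note: KINOMEscan kinase panel screen.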

With `O=C1NC(=O)C(N2CCc3ccccc32)=C1c1ccccc1Cl` [SB-373598] the “%Inh” value (KIT; [1]) was 2%, the “%Inh” value (LATS1; [1]) was 0% and the “%Inh” value (LATS2; [1]) was 19%. The “%Inh” value (LCK; [1]) was 35%, the “%Inh” value (LIMK1; [1]) was 21% and the “%Inh” value (LIMK2; [1]) was 15%. The “%Inh” value (LKB1; [1]) was 2%, the “%Inh” value (LOK; [1]) was 10% and the “%Inh” value (LRRK2; [1]) was 0%. The “%Inh” value (LTK; [1]) was 99.1%.
`Cc1c(Cn2ccn3c(=O)cc(N4CCOCC4)nc23)cccc1C(F)(F)F` [GSK2289044] was tested, and the “%Inh” value (KIT; [1]) was 10%, the “%Inh” value (LATS1; [1]) was 0% and the “%Inh” value (LATS2; [1]) was 13%. For the same molecule, the “%Inh” value (LCK; [1]) was 7%, the “%Inh” value (LIMK1; [1]) was 0% and the “%Inh” value (LIMK2; [1]) was 0%. The “%Inh” value (LKB1; [1]) was 10%, the “%Inh” value (LOK; [1]) was 0% and the “%Inh” value (LRRK2; [1]) was 0%. For the same molecule, the “%Inh” value (LTK; [1]) was 0%.
`Cl.O=C(Nc1cccc(-c2nn3ncccc3c2-c2ccnc(Nc3cccnc3)n2)c1)c1c(F)cccc1F` [GSK312879] was tested, and the “%Inh” value (KIT; [1]) was 36%, the “%Inh” value (LATS1; [1]) was 2% and the “%Inh” value (LATS2; [1]) was 0%. For the same molecule, the “%Inh” value (LCK; [1]) was 44%, the “%Inh” value (LIMK1; [1]) was 2% and the “%Inh” value (LIMK2; [1]) was 0%. The “%Inh” value (LKB1; [1]) was 0%, the “%Inh” value (LOK; [1]) was 0% and the “%Inh” value (LRRK2; [1]) was 39%. The “%Inh” value (LTK; [1]) was 3%.
In the case of `Cc1cccc(-c2nc(Nc3cccc(C(N)=O)c3)c3ccccc3n2)n1` [GW876019], the “%Inh” value (KIT; [1]) is reported as 0%, the “%Inh” value (LATS1; [1]) is reported as 8% and the “%Inh” value (LATS2; [1]) is reported as 0%. For the same molecule, the “%Inh” value (LCK; [1]) was 20%, the “%Inh” value (LIMK1; [1]) was 0% and the “%Inh” value (LIMK2; [1]) was 9%. The “%Inh” value (LKB1; [1]) was 0%, the “%Inh” value (LOK; [1]) was 21% and the “%Inh” value (LRRK2; [1]) was 73%. For the same molecule, the “%Inh” value (LTK; [1]) was 40%.
For `Fc1cc(Cl)ccc1Nc1ccnc2cc(-c3ccc(CN4CCCCC4)o3)ccc12` [GW560116], the “%Inh” value (KIT; [1]) was 61%, the “%Inh” value (LATS1; [1]) was 3% and the “%Inh” value (LATS2; [1]) was 0%. The “%Inh” value (LCK; [1]) was 35%, the “%Inh” value (LIMK1; [1]) was 0% and the “%Inh” value (LIMK2; [1]) was 0%. The “%Inh” value (LKB1; [1]) was 0%, the “%Inh” value (LOK; [1]) was 0% and the “%Inh” value (LRRK2; [1]) was 0%. The “%Inh” value (LTK; [1]) was 8%.
`CSc1nn2c(=O)cc(N3CCOCC3)nc2n1Cc1cccc(C(F)(F)F)c1C` [GSK2363608] was tested, and the “%Inh” value (KIT; [1]) was 4%, the “%Inh” value (LATS1; [1]) was 0% and the “%Inh” value (LATS2; [2]) was 13% and 0%. For the same molecule, the “%Inh” value (LCK; [2]) was 29% and 2%, the “%Inh” value (LIMK1; [2]) was 6% and 17% and the “%Inh” value (LIMK2; [2]) was 20% and 0%. The “%Inh” value (LKB1; [1]) was 0%, the “%Inh” value (LOK; [1]) was 0% and the “%Inh” value (LRRK2; [1]) was 0%. For the same molecule, the “%Inh” value (LTK; [2]) was 17% and 0%.
In the case of `Cc1ccc(NC(=O)Nc2cccc(Cl)c2)cc1-c1ccc(C(=O)Nc2ccncc2)cc1` [GSK1398468], the “%Inh” value (KIT; [1]) is reported as 99.6%, the “%Inh” value (LATS1; [1]) is reported as 0% and the “%Inh” value (LATS2; [1]) is reported as 0%. The “%Inh” value (LCK; [1]) was 25%, the “%Inh” value (LIMK1; [1]) was 0% and the “%Inh” value (LIMK2; [1]) was 12%. For the same molecule, the “%Inh” value (LKB1; [1]) was 0%, the “%Inh” value (LOK; [1]) was 0% and the “%Inh” value (LRRK2; [1]) was 0%. The “%Inh” value (LTK; [1]) was 7%.
In the case of `COc1ccc(Nc2nccc(NCCNC(=O)Nc3ccccc3F)n2)cc1` [GSK1379901], the “%Inh” value (KIT; [1]) is reported as 57%, the “%Inh” value (LATS1; [1]) is reported as 44% and the “%Inh” value (LATS2; [1]) is reported as 0%. The “%Inh” value (LCK; [1]) was 20%, the “%Inh” value (LIMK1; [1]) was 4% and the “%Inh” value (LIMK2; [1]) was 3%. The “%Inh” value (LKB1; [1]) was 0%, the “%Inh” value (LOK; [1]) was 0% and the “%Inh” value (LRRK2; [1]) was 0%. For the same molecule, the “%Inh” value (LTK; [1]) was 0%.
With `Cn1ccc2ncnc(Oc3ccc(Nc4nc5ccccc5[nH]4)cc3)c21` the “%Inh” value (KIT; [1]) was 77%, the “%Inh” value (LATS1; [1]) was 0% and the “%Inh” value (LATS2; [1]) was 0%. The “%Inh” value (LCK; [1]) was 0%, the “%Inh” value (LIMK1; [1]) was 0% and the “%Inh” value (LIMK2; [1]) was 0%. For the same molecule, the “%Inh” value (LKB1; [1]) was 3%, the “%Inh” value (LOK; [1]) was 93.7% and the “%Inh” value (LRRK2; [1]) was 0%. For the same molecule, the “%Inh” value (LTK; [1]) was 0%.
In the case of `Cl.Oc1ccc(-c2nc(-c3ccccc3)[nH]c2-c2ccncc2)cc1` [SB-428218], the “%Inh” value (KIT; [1]) is reported as 26%, the “%Inh” value (LATS1; [1]) is reported as 0% and the “%Inh” value (LATS2; [1]) is reported as 48%. For the same molecule, the “%Inh” value (LCK; [1]) was 20%, the “%Inh” value (LIMK1; [1]) was 0% and the “%Inh” value (LIMK2; [1]) was 0%. For the same molecule, the “%Inh” value (LKB1; [1]) was 8%, the “%Inh” value (LOK; [1]) was 0% and the “%Inh” value (LRRK2; [1]) was 0%. For the same molecule, the “%Inh” value (LTK; [1]) was 0%.
In the case of `COC(=O)c1c(-c2ccccc2)c2cc(C(=O)O)ccc2c(=O)n1Cc1ccccc1`, the “%Inh” value (KIT; [1]) is reported as 93.1%, the “%Inh” value (LATS1; [1]) is reported as 22% and the “%Inh” value (LATS2; [1]) is reported as 0%. The “%Inh” value (LCK; [1]) was 0%, the “%Inh” value (LIMK1; [1]) was 1% and the “%Inh” value (LIMK2; [1]) was 0%. The “%Inh” value (LKB1; [1]) was 0%, the “%Inh” value (LOK; [1]) was 0% and the “%Inh” value (LRRK2; [1]) was 0%. For the same molecule, the “%Inh” value (LTK; [1]) was 0%.
For `Cn1ccc2ncnc(Oc3ccc(NC(=O)Nc4ccccc4)cc3)c21`, the “%Inh” value (KIT; [1]) was 100%, the “%Inh” value (LATS1; [1]) was 16% and the “%Inh” value (LATS2; [1]) was 13%. For the same molecule, the “%Inh” value (LCK; [1]) was 20%, the “%Inh” value (LIMK1; [1]) was 1% and the “%Inh” value (LIMK2; [1]) was 1%. For the same molecule, the “%Inh” value (LKB1; [1]) was 0%, the “%Inh” value (LOK; [1]) was 94.8% and the “%Inh” value (LRRK2; [1]) was 24%. For the same molecule, the “%Inh” value (LTK; [1]) was 0%.
`COc1cc2nccc(Nc3ccc(NC(=O)c4ccc(C)cc4)c(O)c3)c2cc1OC.Cl` [GW440132] was tested, and the “%Inh” value (KIT; [1]) was 38%, the “%Inh” value (LATS1; [1]) was 0% and the “%Inh” value (LATS2; [1]) was 0%. The “%Inh” value (LCK; [1]) was 83%, the “%Inh” value (LIMK1; [1]) was 4% and the “%Inh” value (LIMK2; [1]) was 1%. The “%Inh” value (LKB1; [1]) was 2%, the “%Inh” value (LOK; [1]) was 0% and the “%Inh” value (LRRK2; [1]) was 28%. For the same molecule, the “%Inh” value (LTK; [1]) was 0%.
`Cn1cncc1-c1ccc2ncnc(Nc3ccc(OCc4ccccc4)cc3)c2c1` [GW320571] was tested, and the “%Inh” value (KIT; [1]) was 28%, the “%Inh” value (LATS1; [1]) was 0% and the “%Inh” value (LATS2; [1]) was 0%. For the same molecule, the “%Inh” value (LCK; [1]) was 13%, the “%Inh” value (LIMK1; [1]) was 18% and the “%Inh” value (LIMK2; [1]) was 11%. For the same molecule, the “%Inh” value (LKB1; [1]) was 0%, the “%Inh” value (LOK; [1]) was 2% and the “%Inh” value (LRRK2; [1]) was 21%. The “%Inh” value (LTK; [1]) was 11%.
`Cc1ccc(NC(=O)Nc2cccc(C(F)(F)F)c2)cc1` [GSK955403] was tested, and the “%Inh” value (KIT; 1 µM) was 91.4%, the “%Inh” value (LATS1; 1 µM) was 0% and the “%Inh” value (LATS2; 1 µM) was 20%. The “%Inh” value (LCK; 1 µM) was 6%, the “%Inh” value (LIMK1; 1 µM) was 0% and the “%Inh” value (LIMK2; 1 µM) was 10%. The “%Inh” value (LKB1; 1 µM) was 16%, the “%Inh” value (LOK; 1 µM) was 0% and the “%Inh” value (LRRK2; 1 µM) was 0%. The “%Inh” value (LTK; 1 µM) was 0%.
For `CC(C)(C)c1ccc(C(=O)Nc2cn3cc(-c4cccnc4)ccc3n2)cc1`, the “%Inh” value (KIT; [1]) was 91.5%, the “%Inh” value (LATS1; [1]) was 23% and the “%Inh” value (LATS2; [1]) was 10%. The “%Inh” value (LCK; [1]) was 8%, the “%Inh” value (LIMK1; [1]) was 16% and the “%Inh” value (LIMK2; [1]) was 20%. The “%Inh” value (LKB1; [1]) was 24%, the “%Inh” value (LOK; [1]) was 79% and the “%Inh” value (LRRK2; [1]) was 0%. For the same molecule, the “%Inh” value (LTK; [1]) was 19%.
`O=S(=O)(c1ccc(-c2ccnc3[nH]ccc23)cc1)N1CCCC1` [GSK846226] was tested, and the “%Inh” value (KIT; [1]) was 23%, the “%Inh” value (LATS1; [1]) was 0% and the “%Inh” value (LATS2; [1]) was 68%. For the same molecule, the “%Inh” value (LCK; [1]) was 5%, the “%Inh” value (LIMK1; [1]) was 7% and the “%Inh” value (LIMK2; [1]) was 21%. The “%Inh” value (LKB1; [1]) was 5%, the “%Inh” value (LOK; [1]) was 0% and the “%Inh” value (LRRK2; [1]) was 0%. For the same molecule, the “%Inh” value (LTK; [1]) was 0%.
For `NC(=O)c1nnc2ccccc2c1N`, the “%Inh” value (KIT; [1]) was 10%, the “%Inh” value (LATS1; [1]) was 0% and the “%Inh” value (LATS2; [1]) was 0%. For the same molecule, the “%Inh” value (LCK; [1]) was 0%, the “%Inh” value (LIMK1; [1]) was 0% and the “%Inh” value (LIMK2; [1]) was 5%. The “%Inh” value (LKB1; [1]) was 0%, the “%Inh” value (LOK; [1]) was 10% and the “%Inh” value (LRRK2; [1]) was 75%. For the same molecule, the “%Inh” value (LTK; [1]) was 0%.
